# Compounds with a hit are over-represented: about 2.3% of the library has one in this group of screens.
# SIRT5 inh: SIRT5 desuccinylase inhibitors, primary screen, biochemical, fluorescence imaging, single point, set 5 | NAD-dependent protein deacylase sirtuin-5, mitochondrial (Homo sapiens), Q9NXA8 | Purified SirT5, succinyl-peptide AMC, trypsin-coupled fluorescence | inhibition, % at 15 µM | 1.1% of 330,000 active; in the data active means inhibition above about 15%; inconclusive means no clear call, values can overlap the other calls
# Target sequence (Q9NXA8 whole entry, looked up): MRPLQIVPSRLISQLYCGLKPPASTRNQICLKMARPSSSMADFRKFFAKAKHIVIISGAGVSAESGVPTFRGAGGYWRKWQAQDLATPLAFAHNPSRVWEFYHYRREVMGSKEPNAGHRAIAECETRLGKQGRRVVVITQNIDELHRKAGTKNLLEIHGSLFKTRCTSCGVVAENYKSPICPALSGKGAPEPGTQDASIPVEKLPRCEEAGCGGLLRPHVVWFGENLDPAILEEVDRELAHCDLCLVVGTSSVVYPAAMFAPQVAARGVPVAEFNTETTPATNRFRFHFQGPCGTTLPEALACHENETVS
# DENV2 CPE rescue: inhibitors of DENV2 cytopathic effect, primary screen, cell-based, plate reader, single concentration | CPE inhibition, % at 9.99 µM | DENV2-infected cells, cytopathic effect rescue | AID 651640, 2012 | 1.7% of 350,000 active; in the data active means CPE inhibition above about 20%, passing the limit was not always enough; inconclusive means no clear call, values can overlap the other calls; tested in BHK-21 cells
# PDI turbidity: inhibitors of human PDI, primary screen, biochemical, turbidity, single point, plate reader | Protein disulfide-isomerase (Homo sapiens), P07237 | PDI insulin aggregation turbidity, A650, 90 min | 0.052% of 350,000 active | AID 588391, 2011 | inhibition, % at 10 µM;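 active means mean inhibition across replicates of 30% or more, whatever share of single replicates reach that level; inconclusive means mean inhibition below 30% while every single replicate reaches 30%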
# Rtt109 Vps75: inhibitors of C. albicans Rtt109/Vps75 HAT, primary screen, biochemical, ThioGlo CoA-SH fluorescence, plate reader; Histone acetyltransferase RTT109 (Candida albicans (strain SC5314 / ATCC MYA-2876)), …; purified Rtt109/Vps75, 4 h; inhibition, % at 34.9 µM; 0.16% of 330,000 active;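 active means inhibition of at least 50% in every replicate; inconclusive means best replicate reaches 50% inhibition but some replicates fall short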
# Target sequence (Q5AAJ8 whole entry, looked up): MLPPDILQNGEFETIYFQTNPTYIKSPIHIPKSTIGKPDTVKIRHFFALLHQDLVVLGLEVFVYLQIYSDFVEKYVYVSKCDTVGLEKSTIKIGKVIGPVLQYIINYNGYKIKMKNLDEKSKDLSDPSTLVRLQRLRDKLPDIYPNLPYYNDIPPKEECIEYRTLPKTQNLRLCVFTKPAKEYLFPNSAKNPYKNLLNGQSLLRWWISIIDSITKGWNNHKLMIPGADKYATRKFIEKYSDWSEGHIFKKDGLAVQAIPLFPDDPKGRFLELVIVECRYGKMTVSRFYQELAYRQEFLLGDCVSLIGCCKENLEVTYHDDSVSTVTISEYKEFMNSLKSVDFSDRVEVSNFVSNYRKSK
# ERp5 block: inhibitors of ERp5-driven insulin aggregation, primary screen, biochemical, turbidity, absorbance 650 nm, single point; inhibition, % at 9.99 µM; 0.05% of 350,000 active; Protein disulfide-isomerase A6 (Homo sapiens), Q15084; 90 min;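 active means mean replicate inhibition above about 25%, with every replicate also reaching it, limit read from the data, passing the limit was not always enough; inconclusive means only one of those two criteria met; inactive means neither criterion met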
# Numbers stand for hits; 0 = inactive; ? = inconclusive; - = no result shown; ! = not confirmed by another sample.
SMILES,SIRT5 inh,DENV2 CPE rescue,PDI turbidity,Rtt109 Vps75,ERp5 block
O=C(C[C@@H]1C=C[C@@H](NC(=O)c2ccccc2)[C@@H](CO)O1)NCCc1ccncc1,0,0,-,-,0
C[C@@H]1CCCCO[C@H](CN(C)S(=O)(=O)c2cn(C)cn2)[C@@H](C)CN([C@@H](C)CO)C(=O)c2cc(NC(=O)C3CCCCC3)ccc2O1,0,0,-,-,0
C=CCNc1nnc(SC2CC(=O)N(c3ccc(OC)cc3)C2=O)s1 (configuration not stated),-,-,0,126,-
Cc1ccc(NC(=O)COC(=O)c2ccc([N+](=O)[O-])s2)c(C)c1,0,0,0,0,0
CC[C@]12c3[nH]c4cc(CCC(=O)N(C)C)ccc4c3CCN1C(=O)[C@@H](CC(=O)NCCC1=CCCCC1)C[C@@H]2C(=O)N1CCN(C(=O)C2CC2)CC1,0,0,0,0,0
O=c1ccc2c(-c3ccccc3)c3ccc(O)cc3oc-2c1,0,0,0,0,0
O=C1CN(S(=O)(=O)Cc2ccccc2)C[C@H]2[C@H](c3ccc(C#Cc4ccc(F)cc4)cc3)[C@@H](CO)N12,0,38,-,-,0
C[C@H](CO)N1C[C@H](C)[C@H](CN(C)S(=O)(=O)c2ccc(F)cc2)Oc2ccc(NC(=O)CCC(F)(F)F)cc2CC1=O,0,0,-,-,0
CN1c2ccc(-c3cccc(C#N)c3)cc2[C@@H]2[C@@H](CCN2S(=O)(=O)c2ccccc2)[C@@H]1CO,0,0,-,-,0
O=C(NCc1ccco1)C1CCCN(c2ncnc3c2nc2n3CCCCC2)C1 (configuration not stated),0,25.3,0,0,0
CCC(=O)N1C[C@H](C)[C@H](OC)CN(C)C(=O)c2ccc(NC(=O)COC)cc2OC[C@H]1C,0,0,-,-,0
CCOc1ccc(CCN2C(=S)N([C@@H](CC(C)C)CN3CCCC3CN3C(=S)NC[C@@H]3Cc3ccc(O)cc3)C[C@@H]2Cc2ccc(O)cc2)cc1 (some centres not stated),-,31,0,0,0
C[C@H](CO)N1C[C@H](C)[C@H](CN(C)C(=O)c2ccc3c(c2)OCO3)Oc2cc(/C=C/c3ccccc3)ccc2S1(=O)=O,29,0,-,-,0
CC1C=NC(S(=O)(=O)N2CC[C@@H]3[C@H]2c2cc(-c4ccccc4)ccc2N(C)[C@H]3CO)=N1 (some centres not stated),0,0,-,-,0
Cc1cccc(Nc2nnc(SCC(=O)c3c(N)n(C4CC4)c(=O)[nH]c3=O)s2)c1,16,0,0,0,0
Cc1ccccc1-c1ccc(C2[C@@H]3CN(C(=O)Cc4ccncc4)C[C@H]2N3)cc1 (some centres not stated),-,86!,-,-,-
C[C@@H]1CN([C@H](C)CO)C(=O)c2cc(NC(=O)CCCCCC(=O)Nc3ccccc3N)ccc2O[C@@H]1CN(C)Cc1ccc(Cl)c(Cl)c1,24.1,0,-,-,0
Nc1nc(-c2ccc(C(=O)O)cc2)cs1,38,0,0,0,0
O=C(Nc1ccc(N2CCCC2)c(Cl)c1)c1cccs1,67,0,0,0,0
COc1ccc(CN(C)C[C@@H]2OCCCC[C@H](C)Oc3ccc(NC(=O)NC(C)C)cc3C(=O)N([C@@H](C)CO)C[C@@H]2C)cc1,0,?,-,-,0
CC(C)Cn1c(N)c(C(=O)COC(=O)c2ccc(O)cc2)c(=O)n(C)c1=O,0,0,55,0,0
NS(=O)(=O)c1ccc(NC(=O)Nc2ccc(S(N)(=O)=O)cc2)cc1,15,0,0,-,0
C[C@@H]1CCCCO[C@@H](CN(C)C(=O)Nc2ccc(C(F)(F)F)cc2)[C@H](C)CN([C@@H](C)CO)C(=O)c2cc(NS(=O)(=O)c3cn(C)cn3)ccc2O1,0,0,-,-,0
Clc1ccc(C=Cc2ccccn2)c(Cl)c1,0,38,0,0,0
Cc1noc(C)c1S(=O)(=O)Nc1ccc2c(c1)C(=O)N([C@@H](C)CO)C[C@@H](C)[C@H](CN(C)Cc1ccncc1)OCCCC[C@H](C)O2,0,0,-,-,0
SMILES,SIRT5 inh,DENV2 CPE rescue,PDI turbidity,Rtt109 Vps75,ERp5 block
C[C@@H]1CCCCO[C@H](CN(C)C(=O)Cc2ccccc2)[C@H](C)CN([C@H](C)CO)C(=O)c2cc(NS(=O)(=O)c3ccccc3)ccc2O1,15.5,0,-,-,0
CCCCn1nnc(NC(=S)NC(=O)c2cccs2)n1,21,0,0,0,0
CCOC(=O)c1oc2cccc(O)c2c1CN(Cc1ccccc1)C(C)=O,-,-,52,0,-
CC(C)CN1C(=O)C(NC(=O)C2CC2)(C(F)(F)F)C2=C1CC(C)(C)CC2=O (configuration not stated),36,0,0,0,0
Cc1ccccc1S(=O)(=O)N1CC[C@@H]2[C@@H](CO)Nc3ccc(-c4ccccc4F)cc3[C@@H]21,0,42,-,-,0
Cc1ccc(S(=O)(=O)Nc2cccc3c2O[C@H](CN(C)C(=O)Nc2ccccc2)[C@@H](C)CN([C@@H](C)CO)C3=O)cc1,0,0,-,-,0
COc1ccc(C(CC(=O)N2CCCCC2)c2c(OC)cc(OC)c3c(-c4ccccc4)cc(=O)oc23)cc1 (configuration not stated),-,71.5,0,0,0
COc1ccc(S(=O)(=O)N(C)C[C@H]2OCCCC[C@H](C)Oc3ccc(NC(=O)NC(C)C)cc3C(=O)N([C@@H](C)CO)C[C@H]2C)cc1,0,0,-,-,0
COc1ccccc1N1C(=O)C2CCC(c3ccccc3)CC2C1=O (configuration not stated),0,23,0,-,0
C[C@@H]1CN([C@@H](C)CO)S(=O)(=O)c2ccc(C#Cc3ccc(F)cc3)cc2O[C@@H]1CN(C)S(=O)(=O)c1ccc(F)cc1,26,0,-,-,0
O=S(c1ccccc1O)S(=O)c1ccccc1O (configuration not stated),25.8,0,0,0,0
Fc1cccc(-c2ccc(C3[C@@H]4CN(Cc5cncnc5)C[C@H]3N4)cc2)c1 (some centres not stated),-,28!,-,-,-
COc1cccc(S(=O)(=O)N[C@H]2CC[C@H](CCn3cc(-c4ccc(F)cc4)nn3)O[C@H]2CO)c1,0,0,-,-,0
O=C(CCC(=O)Nc1cccc(Cl)c1)N/N=C/c1cc([N+](=O)[O-])ccc1O,15,-,0,0,0
O=c1cc(-c2ccccc2Cl)oc2ccc([N+](=O)[O-])c(O)c12,-,0,0,0,0
O=C(CCCC(=O)Nc1cccc(Br)c1)N/N=C/c1cc([N+](=O)[O-])ccc1O,0,?,0,0,0
Cc1ccc(S(=O)(=O)N(C)C[C@@H]2Oc3ccc(NC(=O)Cn4cnnn4)cc3C(=O)N([C@@H](C)CO)C[C@@H]2C)cc1,0,42,-,-,0
CC(C)C[C@@H](CN1CCC[C@H]1CN1C(=O)C(=O)NC[C@@H]1Cc1ccccc1)N1C[C@H](Cc2ccc(O)cc2)N(CCc2ccccc2)C(=O)C1=O,0,0,-,-,0
CC(C(=O)Nc1ccccc1)N(C)Cc1cccs1 (configuration not stated),0,0,0,0,0
COC(=O)[C@@H]1[C@@H](CO)[C@@H]2Cn3c(ccc(-c4ccccc4)c3=O)[C@@H]2N1CC1CCCCC1,-,33,-,-,-
O=C(C[C@H]1CC[C@H](NC(=O)CN2CCOCC2)[C@@H](CO)O1)NCCc1ccncc1,0,0,-,-,0
CC(C)c1ccc(NC2CCCN(C(=O)CC3CCCC3)C2)cc1 (configuration not stated),34,0,0,0,0
Cn1cnc(S(=O)(=O)N2C[C@H](O)COC[C@@H]3O[C@@H](CC(=O)NCc4ccc(F)cc4)CC[C@H]32)c1,0,0,-,-,0

# High-throughput results from PubChem.
